This note sets out measurements from article PMC4081100, “A DNA-binding-site landscape and regulatory network analysis for NAC transcription factors in Arabidopsis thaliana”.

What all share (assay): universal protein binding microarray (PBM); transcription factors of Arabidopsis thaliana; high values mean tight binding
Common to all, as to conditions: protein: recombinant; tags: GST; chain copies: 2; dsDNA, one strand shown

The target of one assay is T1, GST-ANAC092(1-176) (Arabidopsis thaliana, UniProt Q9FKA0 1-176).
T1 sequence: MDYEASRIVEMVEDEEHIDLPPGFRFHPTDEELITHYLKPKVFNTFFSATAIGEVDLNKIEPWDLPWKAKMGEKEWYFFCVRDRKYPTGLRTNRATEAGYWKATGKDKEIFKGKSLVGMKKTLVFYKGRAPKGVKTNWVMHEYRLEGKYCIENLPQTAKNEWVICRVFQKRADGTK
The essentials:
(§1)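 Binding is expressed as the normalised enrichment score (E-score). Proteins carrying a GST tag, whether NAC-domain, full-length or DNA-binding-domain forms, were induced in cells, and zinc acetate was added for zinc-finger proteins. After purification on glutathione–Sepharose 4B and quantification by A280 or anti-GST western blot, each was applied in duplicate at 200 to 500 nM final to custom all-10-mer Agilent 4 × 180K arrays made double-stranded by primer extension. Gapped and ungapped 8-mers were scored.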

A further assay concerns the target T2, GST-ANAC019 NAC domain (Arabidopsis thaliana, UniProt Q9C932 14-162).
T2 sequence: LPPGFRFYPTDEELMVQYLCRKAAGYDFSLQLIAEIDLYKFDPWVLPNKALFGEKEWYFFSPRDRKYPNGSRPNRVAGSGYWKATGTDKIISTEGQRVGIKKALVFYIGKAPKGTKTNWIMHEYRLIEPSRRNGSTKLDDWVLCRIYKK
Summed up:
as §1

The target in the next assay is T3, GST-ANAC055(1-171) (Arabidopsis thaliana, UniProt Q9LDY8 1-171).
T3 sequence: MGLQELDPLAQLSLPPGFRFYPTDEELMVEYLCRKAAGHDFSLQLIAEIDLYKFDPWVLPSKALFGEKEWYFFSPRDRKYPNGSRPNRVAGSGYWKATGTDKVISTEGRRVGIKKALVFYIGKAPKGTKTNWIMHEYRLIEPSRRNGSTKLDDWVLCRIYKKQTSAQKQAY
Summed up: as §1

The target of another assay is T4, GST-ATAF1 NAC domain (Arabidopsis thaliana, UniProt Q39013 7-158).
T4 sequence: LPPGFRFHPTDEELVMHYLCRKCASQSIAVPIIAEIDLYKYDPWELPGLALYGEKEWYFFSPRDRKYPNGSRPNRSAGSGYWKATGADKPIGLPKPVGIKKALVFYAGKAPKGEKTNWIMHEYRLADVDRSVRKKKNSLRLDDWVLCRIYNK
The essentials: as §1

Assay [1] concerns the target T5, GST-ANAC092(1-285) full length (Arabidopsis thaliana, UniProt Q9FKA0 1-285).
T5 sequence: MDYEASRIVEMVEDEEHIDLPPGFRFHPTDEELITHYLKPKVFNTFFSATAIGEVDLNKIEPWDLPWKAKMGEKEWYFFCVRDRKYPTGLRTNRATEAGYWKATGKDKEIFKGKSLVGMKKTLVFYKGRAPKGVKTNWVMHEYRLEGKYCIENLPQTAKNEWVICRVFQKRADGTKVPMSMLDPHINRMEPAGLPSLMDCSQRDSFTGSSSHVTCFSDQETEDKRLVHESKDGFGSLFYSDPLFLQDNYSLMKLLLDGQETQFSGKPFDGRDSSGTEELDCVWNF
The essentials: as §1

For a further assay, the target named is T6, GST-NAP(1-166) (Arabidopsis thaliana, UniProt O49255 1-166).
T6 sequence: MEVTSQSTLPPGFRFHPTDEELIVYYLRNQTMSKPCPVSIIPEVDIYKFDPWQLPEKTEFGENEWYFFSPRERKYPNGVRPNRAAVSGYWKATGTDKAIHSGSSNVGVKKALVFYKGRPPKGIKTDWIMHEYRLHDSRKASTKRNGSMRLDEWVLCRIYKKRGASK
The essentials: as §1

Another assay has as its target T7, GST-NST2(1-184) (Arabidopsis thaliana, UniProt Q9M274 1-184).
T7 sequence: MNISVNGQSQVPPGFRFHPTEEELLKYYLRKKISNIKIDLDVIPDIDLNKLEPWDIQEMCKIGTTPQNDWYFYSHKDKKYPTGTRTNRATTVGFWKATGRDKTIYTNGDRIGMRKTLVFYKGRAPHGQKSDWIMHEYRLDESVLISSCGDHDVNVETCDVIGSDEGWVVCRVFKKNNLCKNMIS
The essentials:
as §1

The target in another assay is T8, GST-SND1(1-203) (Arabidopsis thaliana, UniProt Q9LPI7 1-203).
T8 sequence: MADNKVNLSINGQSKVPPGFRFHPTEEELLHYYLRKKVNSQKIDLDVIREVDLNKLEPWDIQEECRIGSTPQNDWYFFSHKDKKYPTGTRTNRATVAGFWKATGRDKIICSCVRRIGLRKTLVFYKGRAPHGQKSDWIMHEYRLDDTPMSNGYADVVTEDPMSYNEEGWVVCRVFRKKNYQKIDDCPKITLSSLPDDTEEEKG
Summed up: as §1

For a further assay, the target named is T9, GST-VND3 NAC domain (Arabidopsis thaliana, UniProt Q9FH59 12-162).
T9 sequence: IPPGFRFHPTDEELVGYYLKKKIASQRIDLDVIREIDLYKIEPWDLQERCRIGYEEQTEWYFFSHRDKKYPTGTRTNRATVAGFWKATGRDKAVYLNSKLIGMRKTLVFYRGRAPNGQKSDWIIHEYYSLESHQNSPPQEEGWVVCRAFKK
Summed up: as §1

The target of the next assay is T10, GST-VND7 NAC domain (Arabidopsis thaliana, UniProt Q9C8W9 9-158).
T10 sequence: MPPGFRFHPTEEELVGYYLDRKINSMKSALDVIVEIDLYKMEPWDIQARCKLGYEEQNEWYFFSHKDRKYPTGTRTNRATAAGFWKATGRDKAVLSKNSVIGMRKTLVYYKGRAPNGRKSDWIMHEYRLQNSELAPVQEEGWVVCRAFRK
The essentials:
as §1

ATGTCGTG: the binding signal came out at 0.267 E-score in the assay with GST-ANAC092(1-176); 0.419 E-score with GST-ANAC019 NAC domain; 0.371 E-score with GST-ANAC055(1-171); 0.289 E-score with GST-ATAF1 NAC domain; 0.336 E-score in assay [1]; 0.2 E-score with GST-NAP(1-166). In addition, the binding signal is 0.0589 E-score with GST-NST2(1-184), 0.118 E-score in the assay with GST-SND1(1-203), 0.362 E-score with GST-VND3 NAC domain and 0.37 E-score in the assay with GST-VND7 NAC domain.

For the sequence GCACGGCA, the binding signal with GST-ANAC092(1-176) is 0.449 E-score; in the assay with GST-ANAC019 NAC domain, 0.472 E-score; with GST-ANAC055(1-171), 0.448 E-score; in the assay with GST-ATAF1 NAC domain, 0.361 E-score; in [1], 0.461 E-score; with GST-NAP(1-166), 0.41 E-score. Also, the binding signal in the assay with GST-NST2(1-184) stood at 0.164 E-score; in the assay with GST-SND1(1-203) it was 0.107 E-score; with GST-VND3 NAC domain, 0.408 E-score; with GST-VND7 NAC domain, 0.461 E-score.

Regarding TGCGTGAA, the binding signal in the assay with GST-ANAC092(1-176) was 0.325 E-score; in the assay with GST-ANAC019 NAC domain, 0.327 E-score; with GST-ANAC055(1-171), 0.258 E-score; with GST-ATAF1 NAC domain it was 0.234 E-score; in assay [1], 0.414 E-score; in the assay with GST-NAP(1-166), 0.189 E-score. For the same sequence, the binding signal was 0.198 E-score with GST-NST2(1-184), 0.338 E-score in the assay with GST-SND1(1-203), 0.281 E-score with GST-VND3 NAC domain and 0.263 E-score with GST-VND7 NAC domain.

Turning to ACGTCACC, the binding signal with GST-ANAC092(1-176) is 0.452 E-score; in the assay with GST-ANAC019 NAC domain it was 0.308 E-score; with GST-ANAC055(1-171) it was 0.32 E-score; in the assay with GST-ATAF1 NAC domain, 0.311 E-score; in [1], 0.463 E-score; in the assay with GST-NAP(1-166), 0.356 E-score. The binding signal with GST-NST2(1-184) came to 0.237 E-score; in the assay with GST-SND1(1-203), 0.408 E-score; in the assay with GST-VND3 NAC domain it was 0.239 E-score; in the assay with GST-VND7 NAC domain, 0.28 E-score.

Regarding CACGCATC, the binding signal with GST-ANAC092(1-176) came to 0.396 E-score; with GST-ANAC019 NAC domain, 0.334 E-score; in the assay with GST-ANAC055(1-171) it was 0.291 E-score; with GST-ATAF1 NAC domain it was 0.235 E-score; in [1] it was 0.44 E-score; with GST-NAP(1-166), 0.309 E-score. The binding signal with GST-NST2(1-184) came out at 0.125 E-score; in the assay with GST-SND1(1-203), 0.296 E-score; with GST-VND3 NAC domain, 0.239 E-score; with GST-VND7 NAC domain it was 0.232 E-score.

For the sequence ACGCTAAC, the binding signal was found to be 0.43 E-score in the assay with GST-ANAC092(1-176); 0.143 E-score with GST-ANAC019 NAC domain; 0.0694 E-score with GST-ANAC055(1-171); 0.142 E-score in the assay with GST-ATAF1 NAC domain; 0.457 E-score in [1]; 0.0585 E-score in the assay with GST-NAP(1-166). The binding signal was 0.289 E-score in the assay with GST-NST2(1-184), 0.454 E-score with GST-SND1(1-203), 0.127 E-score in the assay with GST-VND3 NAC domain and 0.113 E-score in the assay with GST-VND7 NAC domain.

Regarding ACGGCAAC, the binding signal in the assay with GST-ANAC092(1-176) was determined as 0.401 E-score; with GST-ANAC019 NAC domain, 0.386 E-score; with GST-ANAC055(1-171) it was 0.375 E-score; with GST-ATAF1 NAC domain, 0.288 E-score; in assay [1] it was 0.42 E-score; in the assay with GST-NAP(1-166), 0.264 E-score. Moreover, the binding signal was 0.264 E-score with GST-NST2(1-184), 0.246 E-score with GST-SND1(1-203), 0.326 E-score with GST-VND3 NAC domain and 0.331 E-score with GST-VND7 NAC domain.
